Records with an inconclusive call do not appear. A number with no mark means an inactive call. Activity calls are given as the source filed them. Calls come from the whole dose curve; as a rule, active = well fitted inhibition curve with a large enough effect in the repeat runs; inconclusive = weak or mixed curves; inactive = flat fitted curve, though single readings scatter.
molecular target: Voltage-gated inwardly rectifying potassium channel KCNH2 (Homo sapiens) (UniProt Q12809); test: Human Ether-a-go-go-Related Gene (hERG) channel small molecule antagonists: fluorescence cell-based qHTS assay (AID 1671200); conditions: hERG-U2OS cells, FluxOR thallium flux fluorescence; series mostly up to 76.8 µM; activity change, negative = inhibition: at the top concentration; note: nearly all actives have a fitted effect of over 50% in size;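 for activity change, negative = inhibition: hERG-expressing U2OS cells given a thallium stimulus after FluxOR II dye loading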
Summary of the method: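 Channel function was assessed by thallium flux. Cells seeded the previous day and kept at 37 C took up FluxOR II dye over 1 h in the dark at room temperature, then sat another 10 min before stimulation.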
% is set by controls: 0 for no effect and ±100 for the full control effect; potency is the fitted concentration of half-maximal effect.

Voltage-gated inwardly rectifying potassium channel KCNH2 (Homo sapiens), sequence (Q12809 whole entry, looked up): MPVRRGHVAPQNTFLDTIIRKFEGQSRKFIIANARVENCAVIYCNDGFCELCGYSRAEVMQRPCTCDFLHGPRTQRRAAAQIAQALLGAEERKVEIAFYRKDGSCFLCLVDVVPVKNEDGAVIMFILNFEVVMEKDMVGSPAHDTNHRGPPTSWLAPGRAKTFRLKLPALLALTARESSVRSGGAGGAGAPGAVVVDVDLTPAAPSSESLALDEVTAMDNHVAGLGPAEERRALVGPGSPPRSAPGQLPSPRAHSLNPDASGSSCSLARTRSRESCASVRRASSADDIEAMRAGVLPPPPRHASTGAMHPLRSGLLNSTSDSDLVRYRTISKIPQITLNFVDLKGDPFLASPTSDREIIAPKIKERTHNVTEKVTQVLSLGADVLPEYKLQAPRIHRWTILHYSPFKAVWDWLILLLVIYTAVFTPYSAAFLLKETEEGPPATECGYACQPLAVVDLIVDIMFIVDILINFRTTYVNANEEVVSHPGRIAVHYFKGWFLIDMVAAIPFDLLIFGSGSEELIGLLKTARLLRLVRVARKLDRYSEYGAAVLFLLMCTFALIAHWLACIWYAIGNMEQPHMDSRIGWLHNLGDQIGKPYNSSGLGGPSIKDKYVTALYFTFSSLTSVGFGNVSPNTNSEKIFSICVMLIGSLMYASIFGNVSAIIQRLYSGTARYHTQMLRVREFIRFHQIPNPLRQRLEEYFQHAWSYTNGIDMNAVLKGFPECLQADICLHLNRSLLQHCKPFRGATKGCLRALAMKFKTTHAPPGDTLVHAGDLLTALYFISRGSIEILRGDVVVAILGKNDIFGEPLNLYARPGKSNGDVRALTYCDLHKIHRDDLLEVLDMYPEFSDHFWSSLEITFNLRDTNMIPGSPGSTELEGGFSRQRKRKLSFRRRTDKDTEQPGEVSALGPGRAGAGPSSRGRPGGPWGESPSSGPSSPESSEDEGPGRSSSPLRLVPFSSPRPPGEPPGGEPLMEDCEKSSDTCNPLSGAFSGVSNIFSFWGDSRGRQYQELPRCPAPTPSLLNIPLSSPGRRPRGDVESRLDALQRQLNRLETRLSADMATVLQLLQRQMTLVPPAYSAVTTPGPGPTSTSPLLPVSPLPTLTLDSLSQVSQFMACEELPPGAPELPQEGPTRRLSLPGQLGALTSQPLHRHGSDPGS

SMILES	activity change, negative = inhibition	Potency
COc1cc2nc(Cl)nc(N)c2cc1OC	-0.77% [at 35.3 µM]	
CCCCC1=NC2(CCCC2)C(=O)N1Cc1ccc(-c2ccccc2-c2nn[nH]n2)cc1	12.4% [at 35.3 µM]	
CC[N+](C)(CC)CCOC(=O)C(O)(c1ccccc1)C1CCCCC1 (stereo not drawn)	-4.39% [at 35.3 µM]	
O=C1[C@H]2CCCC[C@H]2C(=O)N1CCCCN1CCN(c2nsc3ccccc23)CC1		8.49 µM (active)
CCOC(=O)Cc1cccc2ccccc12	-5.99%	
Nc1ccc(S(=O)(=O)Nc2ccccc2)cc1	2.84% [at 35.3 µM]	
O=C(NCCO[N+](=O)[O-])c1cccnc1	3.35% [at 35.3 µM]	
CCCCC	-5.19%	
CCO[Si](CCCCl)(OCC)OCC	1.01%	
CCCCc1nc2cccnc2n1Cc1ccc(-c2ccccc2-c2nnn[nH]2)cc1	-0.483%	
CCOc1ccc(N)c([N+](=O)[O-])c1	4.66%	
COc1ccc2cccc(CCNC(C)=O)c2c1	1.17% [at 35.3 µM]	
c1ccc(C(O[C@H]2CCCN(CCc3ccc4c(c3)OCO4)C2)c2ccccc2)cc1		0.535 µM (active)
CN1CCC(=C2c3ccccc3Sc3ccccc32)CC1		12 µM (active)
Clc1ccc(Cn2c(CN3CCCC3)nc3ccccc32)cc1		1.34 µM (active)
O=C(Nc1ccc(S(=O)(=O)N2CCOCC2)cc1)c1cc(Cl)ccc1NS(=O)(=O)c1ccc(Cl)s1	14.7% [at 35.3 µM]	
CCCCNc1ccc(C(=O)OCCOCCOCCOCCOCCOCCOCCOCCOCCOC)cc1	-5.62% [at 35.3 µM]	
CCN(CC)CCOC(=O)C(c1ccccc1)C1CCCCC1 (stereo not drawn)		6.01 µM (active)
CCCCCCCCCCO[C@@H]1O[C@H](CO)[C@@H](O)[C@H](O)[C@H]1O	1.8%	
CCCCCCOC(=O)NC(=N)c1ccc(NCc2nc3cc(C(=O)N(CCC(=O)OCC)c4ccccn4)ccc3n2C)cc1		0.601 µM (active)
CCC(=O)O[C@]1(C(=O)CCl)[C@@H](C)C[C@H]2[C@@H]3CCC4=CC(=O)C=C[C@]4(C)[C@@]3(F)[C@@H](O)C[C@@]21C	-1.16% [at 35.3 µM]	
S=C([S-])NCCNC(=S)[S-].[Mn+2]	0.642%	
CC(=O)c1cccc([N+](=O)[O-])c1	-4.17%	
Cc1c(N)cccc1[N+](=O)[O-]	4.04%	
CC(=O)OC[C@H]1O[C@@H](n2ncc(=O)[nH]c2=O)[C@H](OC(C)=O)[C@@H]1OC(C)=O	0.639% [at 35.3 µM]	
CCCCC(CC)COC(=O)CCCCCCCCC(=O)OCC(CC)CCCC (stereo not drawn)	1.68%	
O[C@@H](COc1cccc2ncccc12)CN1CCN(C2c3ccccc3[C@@H]3[C@H](c4ccccc42)C3(F)F)CC1 (stereo partly drawn)		10.7 µM (active)
CC1OC(=O)C(C)OC1=O (stereo not drawn)	-1.18%	
